# HCV inh = qHTS Assay for Inhibitors of Hepatitis C Virus (HCV) | Huh7.5.1 HCVcc-Cre infection, luciferase reporter, 44 h | Potency, µM (highest dose often 41.8 µM), for inactives: at the top dose activity change, negative = inhibition, most hits filed as inhibitors | 340,000 compounds, 3.4% hits; further: potency means the concentration at half of the fitted maximal effect
#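 Compounds are dispensed onto cells plated 4 h earlier at 1,000 per well, with HCVcc-Cre virus (about 0.5 moi) added next. Following 44 h of culture, luminescent signal is measured for 15 sec after 15 min with substrate at room temperature.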
# HCMV inh = qHTS Assay for inhibitors of the human cytomegalovirus (HCMV); HFF cells, HCMV-luciferase reporter, 72 h; stronger effect = lower value; activity change, negative = inhibition, % at 57.5 µM; 410,000 compounds, 4.5% hits; in the data active means activity change below about -60%; inconclusive means no clear call, values can overlap the other calls; inactive means above about -39%
#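 After 16 h attachment at 37C, HFF cells received test compound and HCMV-luciferase (1 PFU/cell); reporter luminescence read 72 h later, data normalized against buffer-only and known inhibitor Salinomycin.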
# FMDV antiviral = High Throughput Screening for Foot and Mouth Disease Virus Antivirals | FMDV antiviral cell-based qHTS | 410,000 compounds, 1.2% hits | Potency, µM (top dose mostly 57.9 µM), inactives show at the top dose activity change, negative = inhibition, hits mostly inhibitors; calls by dose curve; tested in HEK293T cells; further: read-out not given here; potency means the concentration at half of the fitted maximal effect; nearly all actives have a fitted effect of over 45% in size
# VACV mCherry inh = qHTS for Stage-Specific Inhibitors of Vaccinia Orthopoxvirus: mCherry Reporter Primary qHTS. Vaccinia virus mCherry reporter infection, fluorescence. AID 720579, 2013. 310,000 compounds, 0.63% hits. Potency, µM (top dose mostly 36.5 µM), for the others: at the highest dose activity change, negative = inhibition, actives largely listed as inhibitors; calls by dose curve; tested in A549 cells; further: potency means the concentration at half of the fitted maximal effect; nearly all actives have a fitted effect of over 35% in size
# FBPA Giardia inh = qHTS Assay for Inhibitors of Fructose-1,6-bisphosphate Aldolase from Giardia Lamblia; 290,000 compounds, 0.71% hits; A8B2U2; purified Giardia FBPA; Potency, µM (top dose mostly 59.6 µM), for inactives: at the top dose activity, negative = inhibition, hits mostly inhibitors; further: potency means the concentration at half of the fitted maximal effect; nearly all actives have a fitted effect of over 55% in size
# Target sequence (A8B2U2 whole entry, looked up): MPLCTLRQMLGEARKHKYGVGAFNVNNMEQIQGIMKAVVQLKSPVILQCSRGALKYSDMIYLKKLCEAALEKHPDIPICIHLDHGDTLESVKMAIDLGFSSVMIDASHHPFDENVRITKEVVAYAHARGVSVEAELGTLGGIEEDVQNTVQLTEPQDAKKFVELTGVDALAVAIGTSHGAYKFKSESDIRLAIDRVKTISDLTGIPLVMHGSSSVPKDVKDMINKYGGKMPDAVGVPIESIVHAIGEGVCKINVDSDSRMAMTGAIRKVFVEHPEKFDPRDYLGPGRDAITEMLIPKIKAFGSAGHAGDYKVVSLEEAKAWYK
#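 40 nM FBPA preincubated 10 min at RT with compound (up to 57.5 uM final), then substrate plus GAPDH/TPI/NAD/arsenate coupling and diaphorase/resazurin added. Fluorescence read after 20 min at RT, 525/598 nm.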
# VACV Venus inh = qHTS for Stage-Specific Inhibitors of Vaccinia Orthopoxvirus: Venus Reporter Primary qHTS; 330,000 compounds, 0.46% hits; Vaccinia virus Venus reporter expression, fluorescence; AID 720580, 2013; Potency, µM (titrated, usually from 36.5 µM), inactives show at the highest dose activity change, negative = inhibition, actives largely listed as inhibitors; calls by dose curve; tested in A549 cells; further: potency means the concentration at half of the fitted maximal effect; nearly all actives have a fitted effect of over 30% in size
# * hit, by the source's call; i = inactive; ? = inconclusive; / = not tested or not shown; ! = a repeat was not active. An excerpt weighted towards active compounds, which were near 7.5% of everything screened. Unless noted, the call rests on the fitted dose curve; in most records, active means well fitted curve in the direction sought with a large enough effect; inconclusive means small, poorly fitted or top-dose-only effect, or another doubt; inactive means no such curve, though single readings can be large; an effect the other way counts as inactive or inconclusive. On the % scale 0 is the no-effect control and ±100 the full control effect.
SMILES,HCV inh,HCMV inh,FMDV antiviral,VACV mCherry inh,FBPA Giardia inh,VACV Venus inh
COc1ccc(NC(=O)C(=O)c2cn(CC(=O)N3CCCC3)c3ccccc23)cc1,-27%,-12,24%,/,/,/
Cc1ccc(-c2nc(S(=O)(=O)c3ccccc3)c(SCC(=O)NCC3CCCO3)o2)cc1 (stereo not given),?,-60*,-17%,?,-12%,-8%
O=C(CCNS(=O)(=O)c1ccccc1F)OCc1ccccc1Cl,9%,-18,-9%,-5%,/,16%
CCC1CN2CCc3cc(OC)c(OC)cc3C2CC1CC1NCCc2cc(OC)c(OC)cc21 (stereo not given),/,/,0%,2.2µM*,?,2.5µM*
CC(=O)c1ccc(N=Nc2ccc(C)cc2)cc1,10%,-38,?,?,5%,-9%
COc1ccc(-c2cc(C)no2)cc1S(=O)(=O)NCc1ccco1,/,0,69%,-21%,/,-15%
CC(C)CN(Cc1cc(=O)oc2cc(-c3ccccc3)c(O)cc12)CC(C)C,14µM*,-33,-13%,?,0%,3%
CC(C(=O)NC1C=CS(=O)(=O)C1)N1C(=O)/C(=C\c2ccccc2)SC1=S (stereo not given),3%,?,-22%,/,-4%,/
O=C(NCc1ccc(Cl)c(Cl)c1)O[C@H]1CC[C@@]23CCCN2C(=O)CCC[C@H]3[C@H]1Cc1ccccc1,/,-5,/,/,/,/
CCc1ccc(OCC(=O)Nc2ccc(N3CCN(C(=O)c4ccccc4)CC3)cc2)cc1,1%,-34,-13%,/,/,/
Cc1cccc(C)c1NC(=O)C1CCCN1S(=O)(=O)c1ccccc1 (stereo not given),18%,10,8%,2%,6%,0%
COc1ccc2oc(=O)cc(CN3CCN(Cc4ccc(OC)c(OC)c4OC)CC3)c2c1,3.5µM*,-26,-5%,/,-4%,/
COc1ccc(N(CC(=O)Nc2cccnc2)S(=O)(=O)c2ccccc2)cc1OC,-2%,11,2%,-17%,6%,5%
O=c1c2ccccc2nc(N2CCCC2)n1-c1ccc(Cl)cc1,?,-63*,-26%,/,-1%,/
COc1ccc(/C=C/c2ccc3cccc(O)c3n2)c(OC)c1OC,-57%,-94*,-29%,/,6%,/
Oc1ccc(Br)cc1-c1nc2cnccn2c1NC1CCCC1,11µM*,?,?,/,-8%,/
O=C(Cn1cc(/C=C\[N+](=O)[O-])c2ccccc21)Nc1ccccc1,?,?,13µM*,14%,4%,17%
CCn1c(C)cc(/C=C2/SC(=O)N(C(C)C(=O)OC)C2=O)c1C (stereo not given),?,-13,-12%,-28%,-12%,-6%
O=C(NNC(=O)c1cc(Br)c(Br)s1)c1ccncc1,-17%,26,-3%,-2%,/,-16%
COc1ccc(-n2c(-c3ccco3)n[nH]c2=S)cc1,2%,-2,18%,/,2%,/
N#C/C(=C\N1CCN(Cc2ccc3c(c2)OCO3)CC1)c1nc2ccccc2s1,14µM*,-18,-28%,/,-14%,/
CCOc1cc(C(=O)Nc2ccc3nc(Nc4cccc(Cl)c4)cc(C)c3c2)cc(OCC)c1OCC,/,-29,0%,-15%,/,-21%
CCCC(C(=O)NC1CCCC1)N(Cc1ccc(OC)cc1)C(=O)c1snc(C(N)=O)c1N (stereo not given),?,-8,0%,i,10%,0%
CCc1ccc(CNc2ccc3c(c2)ncn3C(C)(C)C)cc1,-29%,-64*!,0%,-19%,11%,-18%
CCC(C)(C)c1ccc(OCCCC[n+]2cccc(C)c2C)c(C(C)(C)CC)c1,18µM*,-97*,?,/,0%,/
SMILES,HCV inh,HCMV inh,FMDV antiviral,VACV mCherry inh,FBPA Giardia inh,VACV Venus inh
C/C(N)=C(/C#N)C(=O)CSc1nc2cc(Cl)ccc2c(=O)n1-c1ccc(C)cc1,7.1µM*,?,-17%,i,-4%,-12%
CCn1nc(C)cc1C(=O)NC1CCCc2c1cnn2-c1ccc(C)c(C)c1 (stereo not given),?,-86*,10µM*,-29%,/,?
O=C(Nc1nc(-c2ccc(Br)cc2)ns1)c1ccc(F)cc1,/,-6,-28%,-6%,/,-19%
CCN(CC)Cc1c[nH]c2ccccc12,-8%,63,?,/,-2%,-19%
COC(=O)C1=C(c2cccc3c2S(=O)(=O)c2ccccc2-3)C[C@@H]2CC[C@H]1N2C(=O)N1CCc2cc(OC)c(OC)cc2C1,10µM*,-15,-30%,-2%,/,-27%
O=C(Nc1ccccn1)c1cc2ccccc2o1,-10%,-4,/,i,-6%,-6%
O=C(Nc1ccc(N2CCN(C(=O)c3ccccc3F)CC2)cc1)c1cncc(Br)c1,?,-90*,32µM*,-12%,/,-25%
O=C(c1cccc2ccccc12)N1CCN(c2ccc([N+](=O)[O-])c(NCc3ccco3)c2)CC1,?,?,-14%,-17%,-6%,-15%
Clc1ccc(/C=C/c2ccnc3ccccc23)c(Cl)c1,/,/,/,-14%,/,?
CCn1c(=O)c2c(nc3n2CCN3c2ccccc2)n(C)c1=O,?,-75*,-12%,-2%,14%,-10%
COc1ccccc1C(=O)Nc1c(C(=O)Nc2cc(Cl)ccc2C)sc2nc(C)cc(C)c12,/,-102*,0%,-1%,/,9%
COc1ccc2c([N+](=O)[O-])c(-c3ccccc3)[nH]c2c1,/,-20,/,/,/,/
CCOc1ccc(CN2CCc3nc(N4CCN(c5ncccn5)CC4)ncc3C2)cc1OC,/,?,?,-29%,/,-29%
COc1ccc(C[C@H]2NC[C@H](O)[C@@H]2OC(C)=O)cc1,/,/,?,/,-1%,/
C=C[C@H](CC(C)C)N(Cc1ccccc1)S(=O)(=O)N(Cc1ccccc1)[C@H](C=C)CC(C)C,/,/,/,-13%,/,-6%
O=C(/C=C/c1ccco1)Nc1ccc(S(=O)(=O)N2CCOCC2)cc1,3.5µM*,-18,5%,-20%,0%,-10%
O=C(CSc1oc(-c2ccco2)nc1S(=O)(=O)c1ccc(Cl)cc1)NCC1CCCO1 (stereo not given),?,-66*,/,-8%,-9%,-8%
COc1[nH]c(/N=C/c2ccco2)c(C#N)c1C#N,/,/,/,i,/,14%
COc1ccccc1-c1ccc(SCc2ccc([N+](=O)[O-])cc2)nn1,?,-68*,-14%,-27%,-5%,-14%
CCOC(=O)C(C)N1C(=O)S/C(=C/c2cc(C)n(-c3ccccn3)c2C)C1=O (stereo not given),10µM*,24,-11%,-15%,-27%,-8%
Cc1ccccc1C(=O)N1CCN(c2ccc([N+](=O)[O-])c(NCc3ccco3)c2)CC1,13µM*,-27,-13%,?,-23%,-30%

# Assay outcomes (PubChem BioAssay)
